Measurements from PubChem BioAssay AID1159580 (chemical genetic matrix, 2015).
Screen size: about 5,500 compounds; about 2,000 (36%) were called active. Not shown: some 18% with an inconclusive outcome. Rule as the data show it: active = normalized growth mostly below about 0.91 (no sharp cut-off); inconclusive = no clear call, values can overlap the other calls; inactive = mostly above about 0.92. Some of the results follow.

Experiment: chemical genetic growth profiling, strain panel (AID 1159580);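 also: tested at 20 µM; growth read once vehicle control cultures reached saturation at 30 °C; 1 = growth at the plate median or of vehicle wells; lower values mean less growth of the strain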
Settings: growth OD

Measured: normalized growth

CCC(=O)O[C@H]1[C@H](O[C@@H]2[C@@H](C)[C@H](O[C@H]3C[C@@](C)(OC)[C@@H](O)[C@H](C)O3)[C@@H](C)C(=O)O[C@H](CC)[C@@](C)(O)[C@H](O)[C@@H](C)C(=O)[C@H](C)C[C@@]2(C)O)O[C@H](C)C[C@@H]1N(C)C
inactive: S. cerevisiae deletion strains, locus YJR066W, strain TOR1, active compounds read low 0.852 | S. cerevisiae deletion strains, locus YKL009W, strain mrt4, active compounds read low 0.932 | S. cerevisiae deletion strains, locus YKL068W, active compounds read low 1.04 | S. cerevisiae deletion strains, locus YKL085W, strain MDH1 (second series), active compounds read low 1 | S. cerevisiae deletion strains, locus YKL085W, strain MDH1, active compounds read low 1 | S. cerevisiae deletion strains, locus YKL160W, strain elf1, active compounds read low 0.924 | S. cerevisiae deletion strains, locus YKL190W, strain CNB1, active compounds read low 1.01 | S. cerevisiae deletion strains, locus YKR026C, strain gcn3, active compounds read low 1.03 | S. cerevisiae deletion strains, locus YKR091W, strain srl3, active compounds read low 1.02 | S. cerevisiae deletion strains, locus YLL026W, active compounds read low 0.942 | S. cerevisiae deletion strains, locus YLL041C, strain sdh2, active compounds read low 1 | S. cerevisiae deletion strains, locus YLR039C, strain RIC1, active compounds read low 0.865 | S. cerevisiae deletion strains, locus YLR058C, strain SHM2, active compounds read low 0.968 | S. cerevisiae deletion strains, locus YLR102C, strain apc9, active compounds read low 1.01 | S. cerevisiae deletion strains, locus YLR113W, strain HOG1, active compounds read low 1.02 | S. cerevisiae deletion strains, locus YLR262C, strain YPT6 (second series), active compounds read low 1.03 | S. cerevisiae deletion strains, locus YLR262C, strain YPT6, active compounds read low 0.882 | S. cerevisiae deletion strains, locus YLR268W, strain sec22, active compounds read low 0.988 | S. cerevisiae deletion strains, locus YLR330W, strain CHS5, active compounds read low 0.937 | S. cerevisiae deletion strains, locus YLR342W, strain FKS1 (second series), active compounds read low 1.05 | S. cerevisiae deletion strains, locus YLR342W, strain FKS1, active compounds read low 1.05 | S. cerevisiae deletion strains, locus YLR370C, strain arc18, active compounds read low 1 | S. cerevisiae deletion strains, locus YLR371W, strain rom2, active compounds read low 0.935 | S. cerevisiae deletion strains, locus YLR384C, strain iki3, active compounds read low 1.02 | S. cerevisiae deletion strains, locus YML016C, strain PPZ1, active compounds read low 1 | S. cerevisiae deletion strains, locus YML032C, strain rad52, active compounds read low 0.946 | S. cerevisiae deletion strains, locus YML124C, strain tub3, active compounds read low 1.02 | S. cerevisiae deletion strains, locus YMR058W, strain fet3, active compounds read low 0.961 | S. cerevisiae deletion strains, locus YMR078C, strain ctf18, active compounds read low 0.988 | S. cerevisiae deletion strains, locus YMR129W, active compounds read low 1 | S. cerevisiae deletion strains, locus YMR223W, strain ubp8, active compounds read low 0.982 | S. cerevisiae deletion strains, locus YMR231W, strain pep5, active compounds read low 0.984 | S. cerevisiae deletion strains, locus YMR263W, strain SAP30, active compounds read low 0.943 | S. cerevisiae deletion strains, locus YNL067W, strain RPL9B, active compounds read low 0.948 | S. cerevisiae deletion strains, locus YNL128W, strain TEP1, active compounds read low 0.985 | S. cerevisiae deletion strains, locus YNL183C, strain NPR1, active compounds read low 0.857 | S. cerevisiae deletion strains, locus YNL209W, strain ssb2, active compounds read low 0.992 | S. cerevisiae deletion strains, locus YNL250W, strain rad50, active compounds read low 1.03 | S. cerevisiae deletion strains, locus YNL271C, strain bni1, active compounds read low 1.01 | S. cerevisiae deletion strains, locus YNL298W, strain CLA4, active compounds read low 0.952 | S. cerevisiae deletion strains, locus YNL322C, strain KRE1 (second series), active compounds read low 0.943 | S. cerevisiae deletion strains, locus YNR049C, strain mso1, active compounds read low 1.01 | S. cerevisiae deletion strains, locus YNR052C, strain pop2, active compounds read low 1 | S. cerevisiae deletion strains, locus YOL006C, strain TOP1, active compounds read low 0.689 | S. cerevisiae deletion strains, locus YOL012C, strain htz1 0.653 | S. cerevisiae deletion strains, locus YOL147C, strain pex11, active compounds read low 0.977 | S. cerevisiae deletion strains, locus YOR061W, strain CKA2, active compounds read low 1.01 | S. cerevisiae deletion strains, locus YOR069W, strain VPS5, active compounds read low 1 | S. cerevisiae deletion strains, locus YOR070C, strain gyp1, active compounds read low 0.93 | S. cerevisiae deletion strains, locus YOR080W, strain dia2, active compounds read low 0.977 | S. cerevisiae deletion strains, locus YOR136W, strain idh2, active compounds read low 0.978 | S. cerevisiae deletion strains, locus YOR144C, strain elg1, active compounds read low 1.01 | S. cerevisiae deletion strains, locus YOR184W, strain ser1, active compounds read low 0.936 | S. cerevisiae deletion strains, locus YOR231W, strain MKK1, active compounds read low 0.879 | S. cerevisiae deletion strains, locus YOR265W, strain rbl2, active compounds read low 0.982 | S. cerevisiae deletion strains, locus YOR316C, strain cot1, active compounds read low 1.01 | S. cerevisiae deletion strains, locus YPL051W, strain arl3, active compounds read low 0.921 | S. cerevisiae deletion strains, locus YPL055C, strain LGE1, active compounds read low 0.894 | S. cerevisiae deletion strains, locus YPL106C, strain sse1, active compounds read low 1.06 | S. cerevisiae deletion strains, locus YPL256C, strain CLN2, active compounds read low 0.953 | S. cerevisiae deletion strains, locus YPR119W, strain clb2, active compounds read low 1.02 | S. cerevisiae deletion strains, locus YPR141C, strain kar3, active compounds read low 1.06 | S. cerevisiae deletion strains, locus YPR167C, strain met16, active compounds read low 0.994 | S. cerevisiae deletion strains, strain wtn01, active compounds read low 0.968 | S. cerevisiae strains, strain wild type, active compounds read low 0.974
active: S. cerevisiae deletion strains, locus YKR001C, strain vps1, active compounds read low 0.648 | S. cerevisiae deletion strains, locus YLL001W, strain dnm1, active compounds read low 0.87 | S. cerevisiae deletion strains, locus YLR027C, strain aat2, active compounds read low 0.893 | S. cerevisiae deletion strains, locus YLR221C, strain rsa3, active compounds read low 0.796 | S. cerevisiae deletion strains, locus YLR258W, strain gsy2, active compounds read low 0.902 | S. cerevisiae deletion strains, locus YLR320W, strain mms22, active compounds read low 0.596 | S. cerevisiae deletion strains, locus YLR357W, strain rsc2, active compounds read low 0.759 | S. cerevisiae deletion strains, locus YLR418C, strain cdc73, active compounds read low 0.615 | S. cerevisiae deletion strains, locus YML120C, strain ndi1, active compounds read low 0.905 | S. cerevisiae deletion strains, locus YMR125W, strain sto1, active compounds read low 0.765 | S. cerevisiae deletion strains, locus YMR205C, strain PFK2, active compounds read low 0.8 | S. cerevisiae deletion strains, locus YMR307W, strain GAS1, active compounds read low 0.463 | S. cerevisiae deletion strains, locus YNL071W, strain lat1, active compounds read low 0.309 | S. cerevisiae deletion strains, locus YNL233W, strain BNI4, active compounds read low 0.853 | S. cerevisiae deletion strains, locus YNL248C, strain rpa49, active compounds read low 0.776 | S. cerevisiae deletion strains, locus YNL307C, strain MCK1, active compounds read low 0.4 | S. cerevisiae deletion strains, locus YOR001W, strain rrp6, active compounds read low 0.861 | S. cerevisiae deletion strains, locus YOR083W, strain WHI5, active compounds read low 0.829 | S. cerevisiae deletion strains, locus YOR106W, strain vam3, active compounds read low 0.75 | S. cerevisiae deletion strains, locus YOR270C, strain vph1, active compounds read low 0.3 | S. cerevisiae deletion strains, locus YOR290C, strain snf2, active compounds read low 0.786 | S. cerevisiae deletion strains, locus YPL078C, strain atp4, active compounds read low 0.635 | S. cerevisiae deletion strains, locus YPL240C, strain hsp82, active compounds read low 0.904 | S. cerevisiae deletion strains, locus YPR163C, strain tif3, active compounds read low 0.829
